# From PubChem BioAssay AID463173 (ICCB-Longwood Screening Facility, Harvard Medical School, 2010)
# Hit rate of the full screen: of about 52,000 compounds, about 4,300 (8.3%) were called active. No stated cut-off is given here; in the data, active means survival mostly below about 52% (no sharp cut-off); inactive means mostly above about 56%. The sample as a whole holds a higher share of actives than the screen did.
# Tested on: DeltatarO mutant
# Assay: growth inhibition of S. aureus wild type versus tarO mutant, primary screen, teichoic acid synthesis inhibitors, RN4220, OD600 (AID 463173)
# Settings: OD600, 18 h, active compounds read low, screened at 18.75 µg/mL (by protocol)
row,Structure (SMILES),survival
1,CCN(Cc1ccccc1)C(=O)c1cc2c(s1)-c1c(C)cccc1OC2,55% (active)
2,COc1cc(/C=C(\C#N)c2nc3ccc(C)cc3[nH]2)ccc1OCc1ccc(C)cc1,59% (inactive)
3,COc1ccccc1-c1noc(-c2ccc(N3CCN(c4ccccc4)CC3)c([N+](=O)[O-])c2)n1,44% (active)
4,CC1CCC(N2CC(=O)N(C3CCCC3)C(c3ccc(Cl)cc3)C2=O)CC1 (stereo not drawn),79% (inactive)
5,COc1c(C)cccc1C(=O)Nc1ccc(-c2nc3ccccc3s2)c(Cl)c1,68% (inactive)
6,Cc1ccc(NCc2nnc(SCC(=O)N3CCOCC3)o2)c(C)c1,74% (inactive)
7,CC(CCc1ccccc1)NC(=O)CSc1n[nH]c(-c2ccccc2)n1 (stereo not drawn),94% (inactive)
8,CCCCc1nn2c(=O)cc(CN(CC)c3ccccc3)nc2s1,73% (inactive)
9,CCc1ccc(Nc2nc3ccccc3nc2NS(=O)(=O)c2ccccc2)cc1,28% (active)
10,COc1ccc(NC(=O)CSc2nc3ccccc3nc2N2CCC(C)CC2)cc1,45% (inactive)
11,CCC(C(=O)N1CCN(c2cc(C)ccc2C)CC1)n1nc(C)n2c(cc3occc32)c1=O (stereo not drawn),43% (active)
12,COc1ccc(C(=O)c2sc(Nc3cc(Cl)ccc3C)nc2N)cc1OC,131% (inactive)
13,CCCNC(=O)c1ccc2c(c1)nc1n2CCCCC1,94% (inactive)
14,CCCCc1ccc(-n2nc3ccc(NC(=O)c4cc5ccccc5o4)cc3n2)cc1,72% (inactive)
15,CCn1c(CN2CCCCC2)nc2cc(NC(=O)COc3cc(C)ccc3C(C)C)ccc21,73% (inactive)
16,CCOC(=O)c1c(-c2ccc(OC)cc2)oc2ccc(OCc3ccc(Br)cc3)cc12,63% (inactive)
17,COc1ccc(-c2cc(C(=O)OC(C)C(=O)c3ccccc3)c3cccc(Cl)c3n2)cc1 (stereo not drawn),76% (inactive)
18,CC(C)c1ccc(NC(=O)C2CCN(S(=O)(=O)c3ccc(Br)s3)CC2)cc1,73% (inactive)
19,CNS(=O)(=O)c1cn(CC(=O)Nc2ccc(OC)c(Cl)c2)cc1S(=O)(=O)NC,74% (inactive)
20,COc1ccc(-c2nc3c4cnn(-c5ccccc5F)c4ncn3n2)cc1,59% (inactive)
21,CCOc1ccccc1C(=O)N1CC(=O)Nc2ccc(Cl)cc2C1c1ccccc1 (stereo not drawn),73% (inactive)

row,Structure (SMILES),survival
1,COC(=O)CNC(=O)C1CCN(c2nc(C)cc(-c3ccccc3)n2)CC1,96% (inactive)
2,CCc1sc(Nc2cccc(C)c2)nc1-c1cc2cccc(OC)c2oc1=O,94% (inactive)
3,COc1ccc(OC)c(NC(=O)CSc2nc3ccccc3nc2N2CCCCC2)c1,5% (active)
4,COC(=O)c1ccc(-c2nc(-c3ccc(OC)c(OC)c3)no2)cc1,64% (inactive)
5,CCNC(=O)NC1(C(=O)N2CCC(Cc3ccccc3)CC2)CCCCC1,87% (inactive)
6,O=C(c1ccco1)N1CCN(c2ncnc3sc4c(c23)CCC4)CC1,36% (active)
7,COc1ccc(NC(=O)C(C)N2Cc3ccccc3C2=O)cc1OC (stereo not drawn),101% (inactive)
8,COc1ccc(Cn2ccc3nc(C)c(C(=O)N4CCN(c5ccccc5OC)CC4)cc3c2=O)cc1,102% (inactive)
9,CC1CCCCN1c1nc(-c2ccc(C(C)(C)C)cc2)nc2ccccc12 (stereo not drawn),3% (active)
10,CCc1ccc(-c2nc3cc(NC(=O)c4cc5ccccc5cc4OC)ccc3o2)cc1,11% (active)
11,CCCSc1ncc(Cl)c(C(=O)Nc2ccc(S(=O)(=O)Nc3ncccn3)cc2)n1,67% (inactive)
12,O=C(c1ccc2c(c1)N(Cc1cccc(Cl)c1)C(=O)c1ccccc1S2(=O)=O)N1CCCC1,115% (inactive)
13,Cc1ccc(C)c(-n2nnc(C(=O)Nc3ccc(Br)cc3)c2C)c1,18% (active)
14,CCOc1ccc(CNC(=O)c2ccc3nc(C(C)C)oc3c2)cc1,76% (inactive)
15,Cc1cc(C)c(CSc2nnc(C)n3c2cc2occc23)c(C)c1,40% (active)
16,O=C(O)COCC(=O)Nc1ccc2c(c1)CCC2,103% (inactive)
17,O=C(Nc1cccc(Cl)c1)c1cc(-c2ccc3c(c2)OCO3)on1,77% (inactive)
18,Cc1ccc(Cl)cc1N1CCN(C(=O)Cn2nc(C)c3sc4ccccc4c3c2=O)CC1,57% (inactive)
19,Nc1c(C(=O)Nc2ccccc2)nnn1Cc1ccc(F)cc1Cl,99% (inactive)
20,O=C(Cc1ccccc1)NC1CCS(=O)(=O)C1 (stereo not drawn),97% (inactive)
21,CCOc1ccc(-n2c(=O)c3c(C)c(C)sc3n(Cc3c(F)cccc3Cl)c2=O)cc1,96% (inactive)

row,Structure (SMILES),survival
1,COc1cc(NC(=O)C(Cc2ccccc2)NS(=O)(=O)c2cccc3nsnc23)cc(OC)c1 (stereo not drawn),72% (inactive)
2,O=C(Nc1c(C(=O)N2CCN(c3ccc(F)cc3)CC2)oc2ccccc12)c1ccco1,74% (inactive)
3,Cc1ccc(-n2c(=O)c3c(c4cc(C)ccc4n3C)n(CC(=O)NCc3ccccc3Cl)c2=O)cc1,74% (inactive)
4,O=C(NCc1ccccc1)c1ccc2c(c1)nc1n2CCOC1,84% (inactive)
5,Cn1c(SCCC(=O)O)nc2ccccc21,83% (inactive)
6,Cc1ccc(C(=O)CSc2nc(-c3ccccc3)nc3c2CCCC3)cc1C,15% (active)
7,Cc1ccccc1Cn1nnc2c(=O)[nH]c(C3CCCN(C(=O)c4ccc(C(C)(C)C)cc4)C3)nc21 (stereo not drawn),7% (active)
8,O=C(NCc1ccccc1Cl)C(=O)NCC(c1ccco1)S(=O)(=O)c1cccs1 (stereo not drawn),55% (inactive)
9,O=C(NCc1cccc(F)c1)c1cccc(NC(=O)c2nsc3ccccc23)c1,85% (inactive)
10,CCN(Cc1ccccc1)S(=O)(=O)c1ccc(F)c(C(=O)Nc2ccc(C(C)C)cc2)c1,101% (inactive)
11,CCOC(=O)c1c(-c2ccccc2)csc1NC(=O)c1cc(-c2cccc(Cl)c2)on1,59% (inactive)
12,CCOC(=O)c1[nH]c2ccccc2c1NC(=O)c1ccccc1OCC,68% (inactive)
13,CS(=O)(=O)c1ncc(N(Cc2ccccc2)Cc2ccco2)c(C(=O)Nc2cccc(C(F)(F)F)c2)n1,52% (inactive)
14,CCNC(=O)c1ccc(-n2c(-c3ccccc3)cc3c2CCCCC3)cc1,43% (active)
15,Cc1c(F)cccc1NC(=O)C1CCCN1S(=O)(=O)c1ccc(F)cc1 (stereo not drawn),72% (inactive)
16,NC(=O)/C=C/C(=O)Nc1ccc2c(c1)OCO2,33% (active)
17,CC(C)NC(=O)C1CCN(c2nc3ccccc3nc2C(F)(F)F)CC1,101% (inactive)
18,COc1cccc(CN(C(=O)c2cccc(C)c2)C2CCS(=O)(=O)C2)c1 (stereo not drawn),65% (inactive)
19,Cc1cc(C)cc(-n2cnc3cc(C(=O)NC4CCCCCC4)ccc32)c1,95% (inactive)
20,Nc1nc(CSc2ccccn2)nc(Nc2ccccc2)n1,97% (inactive)
21,COc1ccc(-c2onc(C)c2C)cc1S(=O)(=O)NCc1ccco1,67% (inactive)
